Our source for the Potency values is PubChem BioAssay (Tox21).

Inconclusive results are not listed. Where a call stands in place of a potency, no number is given. Activity calls are given as the source filed them. The call rests on the fitted dose curve.
Potency means the concentration at half of the fitted maximal effect.

This test can be described thus: qHTS assay for small molecule agonists of the p53 signaling pathway - cell viability (AID 651633). Further: nearly all actives have a fitted effect of over 30% in size. As to conditions: p53RE-bla HCT-116 viability, ATP luminescence, 16 h; series mostly up to 83.3 µM. The source says:
National Center for Advancing Translational Sciences [NCATS]
NIH Chemical Genomics Center [NCGC]
U.S. Environmental Protection Agency [EPA]
National Institutes of Environmental Health Sciences [NIEHS]
National Toxicology Program [NTP]
U.S. Food and Drug Administration [FDA]
p53, a tumor suppressor protein, is activated following cellular insult, including DNA damage and other cellular stresses. The activation of p53 regulates cell fate by inducing DNA repair, cell cycle arrest, apoptosis, or cellular senescence. The activation of p53, therefore, is a good indicator of DNA damage and other cellular stresses. […] The activation of the reporter gene under culture conditions can be detected by fluorescence intensity. This cell line was used to screen the Tox21 compound library in a 1536-well plate format and to identify agonists that activate the p53 signaling pathway.
Tox21 Assay Protocol Summary:
The p53RE-bla cells were dispensed at 4,000 cells/5 ul/well in 1536-well black wall/clear bottom plates using a Multidrop dispenser. After the assay plates were incubated at a 37 C/5% CO2 incubator for 5 hours, 23 nL of compounds dissolved in DMSO, positive controls or DMSO only was transferred to the assay plate by a pin tool. The plates were incubated at 37 C for 16 hours. After 1 uL of LiveBLAzerTM B/G FRET substrate was added using a Flying Reagent Dispenser, the plates were incubated at room temperature for 2 hours, and fluorescence intensity was measured by an Envision plate reader.
For cell viability readout that measures cytotoxicity, 4 ul/well of CellTiter-Glo reagent was added into the assay plates using a Flying Reagent Dispenser. After 30 min incubation at room temperature, the luminescence intensity in the plates was measured using a ViewLux plate reader.
`NC(CS)C(=O)O` (stereo not given): the Potency result is “inactive”. Consider `NC(=O)c1ncn([C@@H]2O[C@H](CO)[C@@H](O)[C@H]2O)c1N`, for which the Potency result was “inactive”.

With `O=C1OC(=O)c2cc([N+](=O)[O-])ccc21`, the Potency entry is “inactive”.

For the molecule `C1C2OC2C2C1C1CC2C2OC12` (stereo not given), the Potency result is “inactive”. Take `CCCCC=O`: the Potency entry was “inactive”. In the case of `COc1ccc(N=[N+]([O-])c2ccc(OC)cc2)cc1`, the Potency entry was “inactive”. On to `OCC(O)[C@@H](O)[C@H](O)[C@H](O)CO[C@H]1O[C@H](CO)[C@@H](O)[C@H](O)[C@H]1O` (stereo not given in full), for which the Potency result was “inactive”. For `CC1=CC(C)C(C=O)C(C)C1` (stereo not given) the value was “inactive”; for `CC/C=C\C#N`, “inactive”. Turning to `COc1ccc(COC=O)cc1`, the Potency entry is “inactive”.

For `O=C(O)C(O)[C@H](O)[C@@H](O)[C@H](O)[C@H](O)CO` (stereo not given in full), the Potency entry was “inactive”.

Regarding `c1ccc(SCCSc2ccccc2)cc1`, the Potency entry is “inactive”. On to `Oc1ccc2c(c1)OC[C@@H](N1CCC(O)(c3ccc(F)cc3)CC1)[C@H]2O`, for which the Potency result was “inactive”. For `Cc1ccc(Nc2ccc(O)c3c2C(=O)c2ccccc2C3=O)cc1`, the Potency result was “inactive”. The result for `CC(=O)c1ccc(C)cc1` reads “inactive”. Regarding `C[C@H]1O[C@@H](n2cc(F)c(=O)[nH]c2=O)[C@H](O)[C@@H]1O`, the Potency was 8.41 µM (active). On to `O=C(O)/C=C/c1ccc(/C=C/C(=O)O)cc1`, for which the Potency result is “inactive”. For `COc1cc(CCC(C)=O)ccc1O`, the Potency entry is “inactive”.

For `CNc1ncnc2nc[nH]c12`, the Potency result is “inactive”.

For the molecule `CC(C)[C@H](N)C(=O)OCCOCn1cnc2c(=O)[nH]c(N)nc21`, the Potency entry was “inactive”. Turning to `Cc1c(C)n(CCN(C)C)c2ccc(C(=O)OCCN(C)C)cc12`, the Potency result was “inactive”. As for `OC1OC[C@@H](O)[C@H](O)[C@H]1O` (stereo not given in full), the Potency result is “inactive”. Take `CC(=O)CCc1ccc(O)cc1`: the Potency result was “inactive”. In the case of `C=C(C)[C@H]1CC=C(C)CC1`, the Potency entry is “inactive”. As to `NC(=O)Nc1nc2ccccc2[nH]1`, the Potency entry is “inactive”. `CSc1ccc(C=O)cc1`: the Potency result was “inactive”.

Take `C[C@H](O)C(=O)Nc1c(I)c(C(=O)NC(CO)CO)c(I)c(C(=O)NC(CO)CO)c1I`: the Potency result is “inactive”. As for `Cc1onc(-c2ccccc2)c1-c1ccc(S(N)(=O)=O)cc1`, the Potency result is “inactive”. In the case of `C=CCSCC1Nc2cc(Cl)c(S(N)(=O)=O)cc2S(=O)(=O)N1` (stereo not given), the Potency entry was “inactive”. The result for `NC(N)=NS(=O)(=O)c1ccc(N)cc1` reads “inactive”; that for `CCC(=O)c1cccc(Cl)c1`, “inactive”. The result for `CC/C=C\CCCCO` reads “inactive”; that for `CC(C)(C)N(CCO)CCO`, “inactive”. Turning to `CCCCCOC(=O)Nc1nc(=O)n([C@@H]2O[C@H](C)[C@@H](O)[C@H]2O)cc1F`, the Potency result is “inactive”.

As for `CN1[C@@H]2CC[C@H]1CC(NC(=O)n1c(=O)[nH]c3ccccc31)C2` (stereo not given in full), the Potency entry is “inactive”. For `CC(C)CCCCCCN` the value was “inactive”; for `C1CCCCCCCCCCC1`, “inactive”. In the case of `CC(C=O)Cc1ccc(C(C)C)cc1` (stereo not given), the Potency result is “inactive”. The result for `COC[C@H](c1ccc(C(F)(F)F)cc1)N1CCN(C2(C)CCN(C(=O)c3c(C)ncnc3C)CC2)C[C@H]1C` reads “inactive”; that for `Cc1nc(-c2ccc(OCC(C)C)c(C#N)c2)sc1C(=O)O`, “inactive”.
